High-throughput results from PubChem BioAssay.
This is a sample that favours compounds with a hit; in the whole collection about 21% have one here.
Pf growth 48h – P. falciparum growth inhibition at 48 hours (one generation); Potency, µM (series often up to 28.7 µM), for inactives: at the top dose activity change, negative = inhibition, usual class: inhibitors; P. falciparum luciferase growth in erythrocytes, 48 h; actives 5.9% (n = 310,000); AID 504832; note: potency is the fitted concentration of half-maximal effect; % is set by controls: 0 for no effect and ±100 for the full control effect
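Compounds are pin-transferred into medium, infected erythrocytes (2% hematocrit, 0.1% parasitemia final) are added, and plates sit one parasite generation at 37 C in 5% CO2. Detection reagent is then added and luminescence measured.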
HCV inhibitor – inhibitors of hepatitis C virus infection | Huh7.5.1 HCVcc-Cre infection, luciferase reporter, 44 h | Potency, µM (highest dose often 41.8 µM), for inactives: at the highest dose activity change, negative = inhibition, actives largely listed as inhibitors | actives 3.4% (n = 340,000); note: potency is the fitted concentration of half-maximal effect; % is set by controls: 0 for no effect and ±100 for the full control effect
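HCVcc-Cre virus at an moi near 0.5 was added right after compound to cells cultured 4 h from seeding (1,000 cells/well). Luciferase activity was determined 44 h later, 15 min after substrate addition at RT.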
Shiga toxin inh – blocks Shiga toxin action in Vero cells; Vero cells, Shiga toxin protein synthesis inhibition reporter; inhibition, % at 38.7 µM; actives 9.2% (n = 290,000); in the data active = inhibition mostly above about 28%, no sharp cut-off; inactive = mostly below about 43%; note: 0% is about no effect
Pf growth 96h – P. falciparum growth inhibition at 96 hour, primary screen for plastid delayed-death inhibitors; P. falciparum luciferase reporter growth, 96 h; Potency, µM (series often up to 28.7 µM), inactives show at the highest dose activity change, negative = inhibition, usual class: inhibitors; actives 6.9% (n = 320,000); AID 504834; note: potency is the fitted concentration of half-maximal effect; % is set by controls: 0 for no effect and ±100 for the full control effect
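Plates of compound plus infected erythrocytes (2% hematocrit, 0.05% parasitemia final) incubate 96 hours, 37 C, 5% CO2. Detection reagent added; reduced luminescence from the parasites' luciferase reporter flags inhibition.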
CHX counter – counter-screen hit for Shiga toxin inhibitors, cycloheximide; cell reporter, cycloheximide protein synthesis inhibition counterscreen; max response, %; actives 12% (n = 300,000); AID 2314; in the data active = max response mostly above about 13%, no sharp cut-off; inactive = mostly below about 14%; note: read at 38.3 µM for the half of the compounds with a filed dose; 0% is about no effect
AMA1-RON2 inh – inhibitors of Plasmodium falciparum AMA1-RON2 interaction; AlphaScreen AMA1-biotinylated RON2 peptide binding; actives 0.2% (n = 360,000); Potency, µM (doses to about 58.2 µM), for inactives: top-dose activity change, negative = inhibition, usual class: inhibitors;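 note: potency is the fitted concentration of half-maximal effect; 0% = vehicle wells and -100% = peptide control; nearly all actives have a fitted effect of over 45% in size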
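AMA1 (3D7) with his tag at 25 nM final met compounds first, then biotinylated RON2 peptide at 25 nM; detection used donor plus acceptor beads, 10 µg/mL apiece, read by AlphaScreen after 30 min at room temperature.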
An asterisk follows results filed as active. Unless noted, calls come from the whole dose curve; as a rule, active = well fitted curve in the direction sought with a large enough effect; inconclusive = small, poorly fitted or top-dose-only effect, or another doubt; inactive = no such curve, though single readings can be large; an effect the other way counts as inactive or inconclusive.

For NC(=O)CSc1nc2ccc([N+](=O)[O-])cc2[nH]1 the results were Pf growth 48h 11%, HCV inhibitor 27%, Shiga toxin inh -13, Pf growth 96h -1%, CHX counter 0 and AMA1-RON2 inh 14%.
`CC1Cc2ccccc2N1C(=O)C(C)n1cc(C(F)(F)F)cc(Cl)c1=O` (centres undefined) gave Pf growth 48h inconclusive, HCV inhibitor 3%, Pf growth 96h inconclusive and AMA1-RON2 inh -6%.
`COc1ccc(C(=O)ON=C(C)c2nccs2)cc1` gave AMA1-RON2 inh 8%.
`CC(Oc1ccc(Cl)cc1)C(=O)N1CCCc2ccccc21` (centres undefined) gave Pf growth 48h inconclusive, HCV inhibitor 4%, Shiga toxin inh -11, Pf growth 96h inconclusive, CHX counter 2 and AMA1-RON2 inh 16%.
CS(=O)(=O)N1CCN(c2ccc([N+](=O)[O-])cc2C(F)(F)F)CC1 was read as Pf growth 48h 8%, HCV inhibitor 14%, Shiga toxin inh 44, Pf growth 96h 15%, CHX counter 8.9* and AMA1-RON2 inh -18%.
Screening COc1cc(CC(NC(C)=O)C(=O)NC2CCN(C(=O)Nc3ccccc3Cl)CC2)cc(OC)c1 (centres undefined) returned Pf growth 48h 24%, HCV inhibitor -3%, Shiga toxin inh 24, Pf growth 96h -4%, CHX counter -4 and AMA1-RON2 inh -3%.
Screening CCOc1cc(/C=N/NC(=O)c2nn(C)cc2Br)ccc1OCc1ccccc1Cl returned Pf growth 48h inconclusive, HCV inhibitor inconclusive, Shiga toxin inh 3, Pf growth 96h inconclusive, CHX counter -1 and AMA1-RON2 inh -22%.
For CCOc1ccc(/C(O)=C2/C(=O)C(=O)N(c3nc(C)c(C)s3)C2c2ccco2)cc1 (centres undefined) the results were Pf growth 48h 44%, HCV inhibitor -9%, Shiga toxin inh 123*, Pf growth 96h 37%, CHX counter 18* and AMA1-RON2 inh -6%.
COc1ccc(C2C=C(C34CC5CC(CC(C5)C3)C4)NC(=S)N2)cc1OC (centres undefined) was read as Pf growth 48h inconclusive, HCV inhibitor -24%, Shiga toxin inh -10, Pf growth 96h 9.3µM*, CHX counter -3 and AMA1-RON2 inh 15%.
Cc1ccc(S(=O)(=O)N2CCOCC2)cc1C(=O)OC(C)C(=O)c1ccccc1 (centres undefined) was read as Pf growth 48h inconclusive, HCV inhibitor 3.5µM*, Pf growth 96h 0% and AMA1-RON2 inh 3%.
Screening Cc1cccc(NNC(=O)C2CCC2)c1 returned Pf growth 48h 0%, HCV inhibitor 2%, Shiga toxin inh -8, Pf growth 96h 21%, CHX counter -4 and AMA1-RON2 inh 0%.
`C[C@H]1OC(OC2C(O)[C@@H](O)C(OC3C(O)[C@@H](O)C(O)O[C@@H]3CO)O[C@@H]2CO)[C@H](O)C(O)C1N[C@H]1C=C(CO)[C@@H](O)[C@H](O)C1O` (some centres undefined) gave Pf growth 48h 4%, Shiga toxin inh -7, Pf growth 96h -4% and CHX counter 10.
For CCCN(CC1CCCO1)C(=O)c1cc(COc2ccc(F)cc2F)on1 (centres undefined) the results were Pf growth 48h 14%, Shiga toxin inh 22, Pf growth 96h 12µM*, CHX counter 8 and AMA1-RON2 inh 1%.
`CN(c1cc(=O)n2ccccc2n1)C1CCCCC1` gave Pf growth 48h inconclusive, HCV inhibitor 7%, Shiga toxin inh 24, Pf growth 96h inconclusive, CHX counter 24* and AMA1-RON2 inh 6%.
For CCOC(=O)c1c(C)[nH]c(N=Nc2ccc(C)cc2C)c1C the results were Pf growth 48h 0%, HCV inhibitor inconclusive, Shiga toxin inh 183*, Pf growth 96h 47%, CHX counter 37* and AMA1-RON2 inh -2%.
Screening Cc1ccc(S(=O)(=O)N2CCOCC2)cc1NC(=O)COC(=O)Cn1c(C)csc1=O returned Pf growth 48h -7%, HCV inhibitor 3%, Pf growth 96h 5% and AMA1-RON2 inh -16%.
`O=C(Nc1ccc(C(=O)N2CCOCC2)cc1)Nc1cccc(Cl)c1` gave Pf growth 48h 86%, HCV inhibitor -18%, Shiga toxin inh 65*, Pf growth 96h inconclusive, CHX counter 44* and AMA1-RON2 inh -5%.
N#CCSc1nnc(COc2ccc3ccccc3c2)o1 was read as Pf growth 48h 28%, HCV inhibitor -7%, Shiga toxin inh 93*, CHX counter 67* and AMA1-RON2 inh -3%.
